Test results: PubChem BioAssay (EPA / NIEHS)
Active and inactive are the calls of the source. The calls were made as follows: active = hit-call score of the fitted dose curve at least 0.9, where 1 is the maximum; inactive = score below 0.9.

test: CCTE_Harrill_HTTr_Viability_MCF7: CCTE's 6-hour Cell Viability Assessment for the High-Throughput Transcriptomics (HTTr) Platform, in MCF-7 cells cultured in DMEM + 10% fetal bovine serum, Harrill Lab (AID 2284010)
Outline: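 Eight-point concentration series, six-hour exposure. Propidium iodide exclusion imaged to assess membrane integrity as a cytotoxicity readout; bidirectional fitting was done with DMSO as negative control and activity baseline.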

| Compound | outcome | AC50 |
| --- | --- | --- |
| FC(F)C(F)(F)OCC(Cn1cncn1)c1ccc(Cl)cc1Cl (stereo not given) | inactive |  |
| C=C(C)[C@H]1Cc2c(ccc3c2O[C@@H]2COc4cc(OC)c(OC)cc4[C@@H]2C3=O)O1 | inactive |  |
| CC(=NC#N)N(C)Cc1ccc(Cl)nc1 | inactive |  |
| COc1cc(OC)nc(Sc2cccc(Cl)c2C(=O)O)n1 | inactive |  |
| CCCOCC(=Nc1ccc(Cl)cc1C(F)(F)F)n1ccnc1 | inactive |  |
| CCc1cccc(C)c1N(C(=O)CCl)C(C)COC (stereo not given) | inactive |  |
| CC(C)[C@H](C(=O)O[C@H](C#N)c1cccc(Oc2ccccc2)c1)c1ccc(Cl)cc1 | inactive |  |
| CCOP(=S)(Oc1cnc(C(C)(C)C)nc1)OC(C)C (stereo not given) | inactive |  |
| CN1COCN(Cc2cnc(Cl)s2)C1=N[N+](=O)[O-] | inactive |  |
| CCOC(=O)CC(SP(=O)(OC)OC)C(=O)OCC (stereo not given) | inactive |  |
| Nc1c(Cl)cc([N+](=O)[O-])cc1Cl | inactive |  |
| CSC1=N[C@@](C)(c2ccccc2)C(=O)N1Nc1ccccc1 | inactive |  |
| C#CCC1=C(C)C(OC(=O)C2C(C=C(C)C)C2(C)C)CC1=O (stereo not given) | inactive |  |
| O=C(O)c1cc(Oc2ccc(C(F)(F)F)cc2Cl)ccc1[N+](=O)[O-] | inactive |  |
| C[N+]1(C)CCCCC1 | inactive |  |
| CN(C)NC(=O)CCC(=O)O | inactive |  |
| CCOP(=O)(NC(C)C)Oc1ccc(SC)c(C)c1 (stereo not given) | inactive |  |
| CC[C@H](C)[C@H]1O[C@]2(C=C[C@@H]1C)C[C@@H]1C[C@@H](C/C=C(\C)[C@@H](O[C@H]3C[C@H](OC)[C@@H](O[C@H]4C[C@H](OC)[C@@H](NC)[C@H](C)O4)[C@H](C)O3)[C@@H](C)/C=C/C=C3\CO[C@@H]4[C@H](O)C(C)=C[C@@H](C(=O)O1)[C@]34O)O2 |  | 50 µM (active) |

| Compound | outcome | AC50 |
| --- | --- | --- |
| CN(C)C(=O)Nc1cccc(C(F)(F)F)c1 | inactive |  |
| N#CSCSC#N | inactive |  |
| CCOP(=S)(OCC)SCCSCC | inactive |  |
| COP(=O)(NC(C)=O)SC (stereo not given) | inactive |  |
| CCOP(=S)(OCC)Oc1ccc2c(C)c(Cl)c(=O)oc2c1 | inactive |  |
| O=[N+]([O-])c1cc(C(F)(F)F)c(Cl)c([N+](=O)[O-])c1Nc1ncc(C(F)(F)F)cc1Cl |  | 21.5 µM (active) |
| CNC(=O)ON=C(SC)C(=O)N(C)C | inactive |  |
| CN(C)[C@@H]1C(=O)C(C(N)=O)=C(O)[C@@]2(O)C(=O)C3=C(O)c4c(O)cccc4[C@@](C)(O)[C@H]3[C@H](O)[C@@H]12 | inactive |  |
| CC(C)=CC1C(C(=O)OCN2C(=O)C3=C(CCCC3)C2=O)C1(C)C (stereo not given) | inactive |  |
| CC(COc1ccc(Oc2ccccc2)cc1)Oc1ccccn1 (stereo not given) | inactive |  |
| CON=C(C(=O)OC)c1ccccc1CON=C(C)c1cccc(C(F)(F)F)c1 | inactive |  |
| CCc1cnc(C2=NC(C)(C(C)C)C(=O)N2)c(C(=O)O)c1 (stereo not given) | inactive |  |
| CC(C)N(C(=O)SCC(Cl)=C(Cl)Cl)C(C)C | inactive |  |
| COP(=O)(OC)C(O)C(Cl)(Cl)Cl (stereo not given) | inactive |  |
| Cc1ccn2nc(S(=O)(=O)Nc3c(F)cccc3F)nc2n1 | inactive |  |
| CC1=NNC(=O)N(/N=C/c2cccnc2)C1 | inactive |  |
| C[Si](Cn1cncn1)(c1ccc(F)cc1)c1ccc(F)cc1 | inactive |  |

test: CCTE_Harrill_HTTr_Apoptosis_MCF7: CCTE's 6-hour Apoptosis Assessment for the High-Throughput Transcriptomics (HTTr) Platform, in MCF-7 cells cultured in DMEM + 10% fetal bovine serum, Harrill Lab (AID 2284011)
Outline: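 MCF-7 (DMEM + 10% FBS), 384-well; 8-pt dilution series, 6 h chemical exposure; caspase-3/7 activation via CellEvent Caspase 3/7 Green, HCI; bidirectional fit vs DMSO.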

| Compound | outcome |
| --- | --- |
| FC(F)C(F)(F)OCC(Cn1cncn1)c1ccc(Cl)cc1Cl (stereo not given) | inactive |
| C=C(C)[C@H]1Cc2c(ccc3c2O[C@@H]2COc4cc(OC)c(OC)cc4[C@@H]2C3=O)O1 | inactive |
| CC(=NC#N)N(C)Cc1ccc(Cl)nc1 | inactive |
| COc1cc(OC)nc(Sc2cccc(Cl)c2C(=O)O)n1 | inactive |
| CCCOCC(=Nc1ccc(Cl)cc1C(F)(F)F)n1ccnc1 | inactive |
| CCc1cccc(C)c1N(C(=O)CCl)C(C)COC (stereo not given) | inactive |
| CC(C)[C@H](C(=O)O[C@H](C#N)c1cccc(Oc2ccccc2)c1)c1ccc(Cl)cc1 | inactive |
| CCOP(=S)(Oc1cnc(C(C)(C)C)nc1)OC(C)C (stereo not given) | inactive |
| CN1COCN(Cc2cnc(Cl)s2)C1=N[N+](=O)[O-] | inactive |
| CCOC(=O)CC(SP(=O)(OC)OC)C(=O)OCC (stereo not given) | inactive |
| Nc1c(Cl)cc([N+](=O)[O-])cc1Cl | inactive |
| CSC1=N[C@@](C)(c2ccccc2)C(=O)N1Nc1ccccc1 | inactive |
| C#CCC1=C(C)C(OC(=O)C2C(C=C(C)C)C2(C)C)CC1=O (stereo not given) | inactive |
| O=C(O)c1cc(Oc2ccc(C(F)(F)F)cc2Cl)ccc1[N+](=O)[O-] | inactive |
| C[N+]1(C)CCCCC1 | inactive |
| CN(C)NC(=O)CCC(=O)O | inactive |
| CCOP(=O)(NC(C)C)Oc1ccc(SC)c(C)c1 (stereo not given) | inactive |
| CC[C@H](C)[C@H]1O[C@]2(C=C[C@@H]1C)C[C@@H]1C[C@@H](C/C=C(\C)[C@@H](O[C@H]3C[C@H](OC)[C@@H](O[C@H]4C[C@H](OC)[C@@H](NC)[C@H](C)O4)[C@H](C)O3)[C@@H](C)/C=C/C=C3\CO[C@@H]4[C@H](O)C(C)=C[C@@H](C(=O)O1)[C@]34O)O2 | inactive |

| Compound | outcome |
| --- | --- |
| CN(C)C(=O)Nc1cccc(C(F)(F)F)c1 | inactive |
| N#CSCSC#N | inactive |
| CCOP(=S)(OCC)SCCSCC | inactive |
| COP(=O)(NC(C)=O)SC (stereo not given) | inactive |
| CCOP(=S)(OCC)Oc1ccc2c(C)c(Cl)c(=O)oc2c1 | inactive |
| O=[N+]([O-])c1cc(C(F)(F)F)c(Cl)c([N+](=O)[O-])c1Nc1ncc(C(F)(F)F)cc1Cl | inactive |
| CNC(=O)ON=C(SC)C(=O)N(C)C | inactive |
| CN(C)[C@@H]1C(=O)C(C(N)=O)=C(O)[C@@]2(O)C(=O)C3=C(O)c4c(O)cccc4[C@@](C)(O)[C@H]3[C@H](O)[C@@H]12 | inactive |
| CC(C)=CC1C(C(=O)OCN2C(=O)C3=C(CCCC3)C2=O)C1(C)C (stereo not given) | inactive |
| CC(COc1ccc(Oc2ccccc2)cc1)Oc1ccccn1 (stereo not given) | inactive |
| CON=C(C(=O)OC)c1ccccc1CON=C(C)c1cccc(C(F)(F)F)c1 | inactive |
| CCc1cnc(C2=NC(C)(C(C)C)C(=O)N2)c(C(=O)O)c1 (stereo not given) | inactive |
| CC(C)N(C(=O)SCC(Cl)=C(Cl)Cl)C(C)C | inactive |
| COP(=O)(OC)C(O)C(Cl)(Cl)Cl (stereo not given) | inactive |
| Cc1ccn2nc(S(=O)(=O)Nc3c(F)cccc3F)nc2n1 | inactive |
| CC1=NNC(=O)N(/N=C/c2cccnc2)C1 | inactive |
| C[Si](Cn1cncn1)(c1ccc(F)cc1)c1ccc(F)cc1 | inactive |
